Test results from PubChem BioAssay (Tox21).
Where “and” joins values, the source holds several entries; their conditions need not be identical. Equal values may be shown once. Records with an inconclusive call do not appear. Some compounds were tested as several samples or in several runs, with calls that do not always agree. Calls of active or inactive are those of the source. Unless noted, calls follow the shape of the full dose curve.

How the values were obtained:
[1] = Nuclear factor erythroid 2-related factor 2/antioxidant responsive element (Nrf2/ARE) small molecule agonists: qHTS cell viability counter screen in human keratinocytes (AID 1919968; active = well fitted cell-killing curve with a large enough effect in the repeat runs; also: nearly all actives have a fitted effect of over 55% in size; also: potency is read from the fitted curve at half-maximal effect)
Method in brief: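 Viability counter-screen: KeratinoSens reporter cells, DMSO-delivered compounds, 23 h at 37 C, CellTiter-Fluor fluorescence.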

[2] = Nuclear factor erythroid 2-related factor 2/antioxidant responsive element (Nrf2/ARE) small molecule agonists: luciferase reporter gene qHTS assay in human keratinocytes (AID 1919969); also: nearly all actives have a fitted effect of over 35% in size; also: potency is read from the fitted curve at half-maximal effect
[3] = biological target: Gonadotropin-releasing hormone receptor (Homo sapiens) (UniProt P30968); assay: Human gonadotropin-releasing hormone receptor (GnRHR) small molecule agonists, calcium flux assay in GnRHR-HEK293 cells (AID 1920063); also: nearly all actives have a fitted effect of over 35% in size
Method in brief: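 Tox21-format agonist screen using human GnRHR-expressing HEK293 cells and a fluorescent calcium dye; kinetic 3-min fluorescence reading after compound addition, 15-point concentration series run in triplicate.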

[4] = G protein-coupled receptor (GPCR) small molecule agonists, calcium flux assay: HEK293 wild type cell line counter screen (AID 1920065)
Method in brief: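 In this agonist-mode screen, ATP is the positive control and DMSO the vehicle. Cells grow 18 h before a 1 h dye incubation at 37 C; signal is taken at Ex/Em 480/540 over 3 min.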

[5] = p53 small molecule agonists, cell-based qHTS assay with human liver microsomes: qHTS cell viability counter screen (AID 1963579); also: nearly all actives have a fitted effect of over 45% in size; also: potency is read from the fitted curve at half-maximal effect
Method in brief: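 In this multiplexed counter screen, the reporter plates were subsequently treated with CellTiter-Glo so that cell viability, reflected by luminescence, could be recorded for p53RE-bla cells dosed 16 h with compounds under microsomal activation (HLM and NADPH).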

[6] = p53 small molecule agonists, cell-based qHTS assay: qHTS cell viability counter screen (AID 1963581); also: nearly all actives have a fitted effect of over 45% in size; also: potency is read from the fitted curve at half-maximal effect
Method in brief: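 Compounds are pinned onto HCT-116 p53RE-bla cells and left 16 h at 37 C. Following the reporter FRET read, ATP is quantified by CellTiter-Glo luminescence after 30 min at room temperature.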

[7] = biological target: 5-hydroxytryptamine receptor 2A (Homo sapiens) (UniProt P28223); assay: 5-hydroxytryptamine receptor 2A (HTR2A) small molecule antagonists, cell-based qHTS assay (AID 1963586); also: nearly all actives have a fitted effect of over 45% in size
Method in brief: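 Antagonist-mode intracellular calcium assay: DOI (4 nM) added after 5 min compound pre-incubation at room temperature to dye-loaded HTR2A-CHO cells. Fluorescence followed for 3 min, sampled every second.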

[8] = biological target: 5-hydroxytryptamine receptor 2A (Homo sapiens) (UniProt P28223); assay: 5-hydroxytryptamine receptor 2A (HTR2A) small molecule agonists, cell-based qHTS assay (AID 1963587); also: nearly all actives have a fitted effect of over 30% in size; also: potency is read from the fitted curve at half-maximal effect
Method in brief: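 HTR2A-CHO cells, plated 18 h at 37 C/5% CO2, dye-loaded 1 h at 37 C; compounds in DMSO added by pin tool (agonist mode). Intracellular calcium flux read as kinetic fluorescence on FDSS over 2 min at 1 s intervals.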

[9] = biological target: Muscarinic acetylcholine receptor M1 (Homo sapiens) (UniProt P11229); assay: Cholinergic receptor muscarinic 1 (CHRM1) small molecule antagonists, cell-based qHTS assay (AID 1963588); also: nearly all actives have a fitted effect of over 40% in size
Method in brief: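 CHRM1-CHO calcium-flux assay, antagonist mode. Cells were seeded 18 h, dye-loaded 1 h at 37 C and given compound for 5 min at RT, then acetylcholine was added at 50nM. FDSS fluorescence was read 3 min; 15 concentrations, three runs.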

[10] = biological target: Muscarinic acetylcholine receptor M1 (Homo sapiens) (UniProt P11229); assay: Cholinergic receptor muscarinic 1 (CHRM1) small molecule agonists, cell-based qHTS assay (AID 1963589); also: nearly all actives have a fitted effect of over 35% in size
Method in brief: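 Stable CHRM1-CHO cells (human receptor) were incubated 18 h, dye-loaded for 1 h at 37 C and exposed to test compounds for agonist activity, with calcium-dependent fluorescence followed kinetically.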

[11] = cAMP Responsive Elements (CRE) small molecule agonists, cell-based qHTS assay (AID 1963590)
Method in brief: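 FRET-based beta-lactamase readout (LiveBLAzer B/G, 2 h RT) quantified CRE activation in HEK 293T CRE-bla cells after 3 h treatment with DMSO-dissolved compounds.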

[12] = biological target: D(2) dopamine receptor (Homo sapiens) (UniProt P14416); assay: Dopamine D2 receptor (DRD2) small molecule agonists, cell-based qHTS assay (AID 1963594); also: nearly all actives have a fitted effect of over 35% in size
Method in brief: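 HEK293 cells stably expressing DRD2 were cultured 24 h at 37 C, then given Ro20-1724 (0.1 mM final) and compounds for 10 min at room temperature. NKH477 (200nM) was then added for 30 min. cAMP was read by HTRF.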

[13] = p53 small molecule agonists, cell-based qHTS assay with rat liver microsomes: qHTS cell viability counter screen (AID 1963580); also: nearly all actives have a fitted effect of over 45% in size; also: potency is read from the fitted curve at half-maximal effect
Method in brief: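 In HCT-116 cells carrying a p53 response element-bla reporter, compounds were metabolically activated in situ by rat liver microsomes with NADPH over 16 h. Cell ATP content then served as the cytotoxicity measure.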

[14] = cAMP Responsive Elements (CRE) small molecule antagonists, cell-based qHTS assay (AID 1963591; active = well fitted inhibition curve with a large enough effect in the signal ratio in the repeat runs, not every such curve was filed as active; the % refers to the signal ratio)
Method in brief: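 qHTS in CRE-bla HEK 293T cells: compound in DMSO, then 0.25 uM NKH477 (final), 3 h at 37 °C/5% CO2; beta-lactamase FRET read-out after 2 h substrate incubation.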

[15] = biological target: Beta-2 adrenergic receptor (Homo sapiens) (UniProt P07550); assay: Adrenergic beta2 receptor (ADRB2) small molecule antagonists, cell-based qHTS assay (AID 1963592); also: nearly all actives have a fitted effect of over 50% in size; also: potency is read from the fitted curve at half-maximal effect
Method in brief: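 Cells (CHO, stable ADRB2 overexpression) incubated 18-20hr at 37C; compounds added from DMSO; agonist mix (1nM isoproterenol, 100uM IBMX, 25uM Ro-20-1724) added; 0.5hr RT; d2-cAMP and anti-cAMP-cryptate added; 1hr RT; 665/615 nm read.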

[16] = biological target: Beta-2 adrenergic receptor (Homo sapiens) (UniProt P07550); assay: Adrenergic beta2 receptor (ADRB2) small molecule agonists, cell-based qHTS assay (AID 1963593); also: potency is read from the fitted curve at half-maximal effect;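 as to activation: CHO cells stably overexpressing human ADRB2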
Method in brief: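 CHO cells stably over-expressing ADRB2 were plated overnight at 37C, then dosed with compounds plus a stimulation mix containing 100uM IBMX and 25uM Ro-20-1724 for 0.5hr at room temperature. cAMP was measured by HTRF competition, 1hr.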

[17] = biological target: D(2) dopamine receptor (Homo sapiens) (UniProt P14416); assay: Dopamine D2 receptor (DRD2) small molecule antagonists, cell-based qHTS assay (AID 1963595; active = well fitted inhibition curve with a large enough effect in the signal ratio in the repeat runs, with a control signal flat; the % refers to the signal ratio; also: potency is read from the fitted curve at half-maximal effect)
Method in brief: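 HEK293 cells stably expressing DRD2 were preincubated with 0.1 mM Ro20-1724, then with compound for 10 min at room temperature. Cells were stimulated with 200 nM NKH477 plus 12 nM quinpirole for 30 min, and cAMP was read by HTRF.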

[18] = p53 small molecule agonists, cell-based qHTS assay with human liver microsomes (AID 1963577);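 also: p53 response element beta-lactamase reporter cells with liver microsomes plus NADPH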
Method in brief: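 16 h, 37 C exposure of p53RE-bla cells to compounds with human liver microsomes and NADPH (0.5 mg/mL final each); detection via LiveBLAzer mixture, 2 h dark at room temperature.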

[19] = p53 small molecule agonists, cell-based qHTS assay with rat liver microsomes (AID 1963578)
Method in brief: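 With rat liver microsomes and NADPH present (0.5 mg/mL final each), p53RE-bla cells are treated with compound for 16 h at 37 C. LiveBLAzer detection mixture is then applied for 2 h at room temperature in the dark.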

[20] = p53 small molecule agonists, cell-based qHTS assay (AID 1963582; active = well fitted activation curve with a large enough effect in the signal ratio in the repeat runs, not every such curve was filed as active; the % refers to the signal ratio)
Method in brief: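 Agonist activity was scored from beta-lactamase FRET fluorescence in p53RE-bla cells treated 16 h at 37 C with compounds in DMSO, substrate incubation being 2 h at room temperature.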

Measured: Potency

Sequence of Gonadotropin-releasing hormone receptor (Homo sapiens) (P30968 whole entry, looked up): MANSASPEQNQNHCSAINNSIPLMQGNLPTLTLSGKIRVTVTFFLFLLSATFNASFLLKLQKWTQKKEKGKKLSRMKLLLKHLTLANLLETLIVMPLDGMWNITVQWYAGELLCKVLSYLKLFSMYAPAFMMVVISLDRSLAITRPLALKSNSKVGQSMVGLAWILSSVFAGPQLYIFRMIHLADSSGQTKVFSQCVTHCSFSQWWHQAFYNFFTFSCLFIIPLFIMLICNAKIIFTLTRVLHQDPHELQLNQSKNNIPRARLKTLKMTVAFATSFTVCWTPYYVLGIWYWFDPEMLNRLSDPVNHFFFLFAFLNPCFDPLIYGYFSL
Sequence of 5-hydroxytryptamine receptor 2A (Homo sapiens) (P28223 whole entry, looked up): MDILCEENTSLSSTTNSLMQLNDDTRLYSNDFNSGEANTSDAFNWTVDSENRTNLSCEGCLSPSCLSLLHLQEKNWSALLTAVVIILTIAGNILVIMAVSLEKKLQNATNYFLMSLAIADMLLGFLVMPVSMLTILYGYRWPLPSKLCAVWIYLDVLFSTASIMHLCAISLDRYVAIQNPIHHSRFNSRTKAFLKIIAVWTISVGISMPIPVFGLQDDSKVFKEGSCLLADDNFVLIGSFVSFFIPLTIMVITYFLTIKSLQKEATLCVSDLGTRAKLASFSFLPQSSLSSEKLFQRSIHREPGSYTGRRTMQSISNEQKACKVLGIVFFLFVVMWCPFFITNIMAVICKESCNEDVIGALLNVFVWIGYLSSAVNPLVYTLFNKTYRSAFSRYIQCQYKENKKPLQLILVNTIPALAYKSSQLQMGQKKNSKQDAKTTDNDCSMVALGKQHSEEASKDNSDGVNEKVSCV
Sequence of D(2) dopamine receptor (Homo sapiens) (P14416 whole entry, looked up): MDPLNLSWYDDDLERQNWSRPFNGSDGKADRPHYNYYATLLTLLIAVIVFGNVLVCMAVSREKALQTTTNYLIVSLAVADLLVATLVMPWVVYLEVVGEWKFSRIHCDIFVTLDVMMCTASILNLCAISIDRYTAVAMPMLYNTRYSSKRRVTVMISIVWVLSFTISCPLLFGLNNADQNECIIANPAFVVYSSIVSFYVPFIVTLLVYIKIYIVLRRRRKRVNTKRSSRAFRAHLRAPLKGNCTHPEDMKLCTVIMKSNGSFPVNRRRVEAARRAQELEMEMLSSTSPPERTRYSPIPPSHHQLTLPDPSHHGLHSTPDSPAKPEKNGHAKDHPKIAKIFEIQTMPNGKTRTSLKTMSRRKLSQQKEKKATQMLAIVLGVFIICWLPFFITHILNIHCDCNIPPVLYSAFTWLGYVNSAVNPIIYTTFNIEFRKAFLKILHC
Sequence of Beta-2 adrenergic receptor (Homo sapiens) (P07550 whole entry, looked up): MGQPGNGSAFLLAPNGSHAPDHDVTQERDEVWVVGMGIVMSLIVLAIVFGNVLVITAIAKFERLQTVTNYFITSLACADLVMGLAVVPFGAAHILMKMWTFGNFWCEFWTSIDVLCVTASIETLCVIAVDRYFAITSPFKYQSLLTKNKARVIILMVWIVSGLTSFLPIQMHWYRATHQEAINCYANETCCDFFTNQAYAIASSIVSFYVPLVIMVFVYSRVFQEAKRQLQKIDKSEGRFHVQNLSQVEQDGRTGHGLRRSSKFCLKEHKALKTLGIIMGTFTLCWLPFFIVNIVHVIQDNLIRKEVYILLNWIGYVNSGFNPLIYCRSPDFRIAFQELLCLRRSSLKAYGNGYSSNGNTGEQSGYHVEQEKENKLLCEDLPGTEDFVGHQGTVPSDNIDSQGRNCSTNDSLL
Sequence of Muscarinic acetylcholine receptor M1 (Homo sapiens) (P11229 whole entry, looked up): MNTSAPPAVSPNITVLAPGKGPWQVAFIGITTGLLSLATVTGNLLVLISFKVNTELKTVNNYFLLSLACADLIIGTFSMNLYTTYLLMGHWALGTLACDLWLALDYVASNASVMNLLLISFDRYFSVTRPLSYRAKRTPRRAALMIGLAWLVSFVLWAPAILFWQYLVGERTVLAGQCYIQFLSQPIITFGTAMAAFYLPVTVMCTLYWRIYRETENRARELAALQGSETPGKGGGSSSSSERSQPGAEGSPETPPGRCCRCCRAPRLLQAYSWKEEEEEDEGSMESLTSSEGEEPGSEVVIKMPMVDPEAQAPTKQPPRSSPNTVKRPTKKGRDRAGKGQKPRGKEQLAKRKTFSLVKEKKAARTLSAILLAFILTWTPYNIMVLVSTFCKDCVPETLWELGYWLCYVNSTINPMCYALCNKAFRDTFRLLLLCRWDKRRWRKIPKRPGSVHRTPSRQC

Nc1cccc(N)n1
inactive: [1] | [2] | [3] | [4] | [5] | [6] | [7] | [8] | [9] | [10] | [11] | [12]

O=C(c1ccccc1)c1ccccc1O
inactive: [1] | [2] | [3] | [4] | [13] | [6] | [8] | [9] | [10] | [14] | [15]

C=CC(=O)OCC(CO)(COC(=O)C=C)COC(=O)C=C
inactive: [3] | [4] | [7] | [8] | [9] | [10] | [15] | [12]
active: [1] 4.87 µM and 12.2 µM | [2] 4.87 µM and 6.11 µM | [5] 45.9 µM and 9.13 µM | [6] 16.3 µM and 10.2 µM | [16] 6.88 µM and 19.3 µM | [17] 54.6 µM and 21.7 µM

CCCCOCCCC
inactive: [1] | [2] | [3] | [18] | [19] | [5] | [13] | [6] | [20] | [7] | [8] | [9] | [10] | [11] | [14] | [15] | [16] | [12] | [17]

Cc1cccc(Nc2ccccc2C(=O)O)c1C
inactive: [1] | [2] | [3] | [4] | [5] | [13] | [15] | [16] | [12] | [17]

Cc1oncc1C(=O)Nc1ccc(C(F)(F)F)cc1
inactive: [1] | [3] | [18] | [19] | [6] | [20] | [14] | [15] | [12]
27.3 µM (active) and inactive: [2]
active: [13] 20.4 µM

O=C1NCCN1CCO
inactive: [1] | [2] | [3] | [18] | [19] | [5] | [13] | [20] | [7] | [8] | [9] | [10] | [11] | [14] | [15] | [16] | [12] | [17]

NC(=O)c1ccc([N+](=O)[O-])cc1Cl
inactive: [1] | [2] | [3] | [19] | [5] | [13] | [6] | [20] | [7] | [8] | [9] | [11] | [14] | [15] | [16] | [12] | [17]

CCc1c(Br)c(Br)c(Br)c(Br)c1Br
inactive: [1] | [2] | [3] | [19] | [5] | [13] | [6] | [7] | [8] | [9] | [10] | [11] | [14] | [15] | [16] | [12] | [17]

N[C@H](Cc1c[nH]c2ccccc12)C(=O)O
inactive and 19 µM (active): [8]
inactive: [1] | [2] | [3] | [5] | [13] | [6] | [7] | [9] | [10] | [11] | [14] | [15] | [16] | [12] | [17]

COS(=O)(=O)O
inactive: [1] | [2] | [3] | [18] | [19] | [5] | [13] | [20] | [7] | [8] | [10] | [11] | [14] | [15] | [12] | [17]

N[C@@H](Cc1c[nH]c2ccccc12)C(=O)O
34.7 µM (active) and inactive: [8]
inactive: [1] | [2] | [3] | [5] | [13] | [6] | [7] | [9] | [10] | [11] | [14] | [15] | [12] | [17]

Clc1cc(Cl)c(Cl)c(Cl)c1Cl
inactive: [1] | [2] | [3] | [18] | [19] | [5] | [13] | [6] | [20] | [7] | [9] | [10] | [11] | [14] | [12] | [17]

O=C(c1ccc2c(c1)C(=O)OC2=O)c1ccc2c(c1)C(=O)OC2=O
inactive: [1] | [2] | [3] | [18] | [19] | [5] | [13] | [6] | [20] | [7] | [8] | [10] | [11] | [15] | [12]

C=CC(C)CCC=C(C)C (stereo not drawn)
inactive: [1] | [2] | [3] | [19] | [5] | [13] | [6] | [20] | [7] | [8] | [9] | [10] | [11] | [14] | [15] | [16] | [12] | [17]

O=C(Nc1ccc(Cl)cc1)Nc1ccc(Cl)c(Cl)c1
inactive: [1] | [3] | [18] | [19] | [5] | [13] | [6] | [20] | [7] | [8] | [9] | [10] | [14] | [12]
48.6 µM (active) and inactive: [17]
active: [15] 68.2 µM and 54.5 µM
21.6 µM (active) and inactive: [2]

FC(F)(F)c1ccccc1
inactive: [1] | [2] | [3] | [18] | [19] | [5] | [13] | [6] | [20] | [7] | [8] | [10] | [11] | [14] | [12] | [17]
